From the supplement of paper PMC6992640
± gives the standard deviation of the averaged measurements.

Legend:
Test in all cases: cell viability (% of vehicle); higher = less cytotoxic
Conditions in all cases: 10 µM; 72 h
HCI01 = test system: HCI01 (cells of a triple-negative basal-like breast cancer xenograft)
HCI03 = test system: HCI03 (cells of an ER-positive luminal breast cancer xenograft)
HCI09 = test system: HCI09 (cells of a triple-negative luminal androgen receptor type breast cancer xenograft)
HCI11 = test system: HCI11 (cells of an ER-positive luminal breast cancer xenograft)
HCI13 = test system: HCI13 (cells of an ER-positive luminal breast cancer xenograft)
HCI16 = test system: HCI16 (cells of a triple-negative basal-like breast cancer xenograft)
UCD52 = test system: UCD52 (cells of a triple-negative basal-like breast cancer xenograft)
WHIM2 = test system: WHIM2 (cells of a triple-negative basal-like breast cancer xenograft)
WHIM30 = test system: WHIM30 (cells of a triple-negative basal-like breast cancer xenograft)
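Further: PDX cells carrying CMV promoter-driven luciferase, viability read as total photon flux per second by IVIS imaging following D-luciferin, vehicle control 0.1% DMSO.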

| SMILES | cell viability (HCI01) | cell viability (HCI03) | cell viability (HCI09) | cell viability (HCI11) | cell viability (HCI13) | cell viability (HCI16) | cell viability (UCD52) | cell viability (WHIM2) | cell viability (WHIM30) |
| --- | --- | --- | --- | --- | --- | --- | --- | --- | --- |
| COc1cc(C(C)=O)ccc1OCCCN1CCC(c2noc3cc(F)ccc23)CC1 [Iloperidone] | 153 ± 25 | 101 | 117 ± 19 | 103 | 121 ± 14 | 172 | 88.2 ± 1.8 | 106 ± 6 | 122.82 ± 0.035 |
| CN(C)C(=O)NC1CCC(CCN2CCN(c3cccc(Cl)c3Cl)CC2)CC1 (stereo not drawn) [Cariprazine] | 122 ± 28 | 72.1 | 43.9 ± 2.2 | 67.7 | 53.4 ± 11 | 89.7 | 38.5 ± 6 | 119 ± 8 | 118.6 ± 0.35 |
| Cl.O=c1n(CCCN2CCN(c3cccc(Cl)c3)CC2)nc2ccccn12 [Trazodone HCl] | 112 ± 11 | 123 | 95.5 ± 16 | 101 | 104 ± 9.6 | 148 | 89.05 ± 0.23 | 105 ± 23 | 192 ± 16 |
| CC[C@H](C)[C@@H]1NC(=O)[C@H](Cc2ccc(O)cc2)NC(=O)[C@@H](N)CSSC[C@@H](C(=O)N2CCC[C@H]2C(=O)N[C@@H](CC(C)C)C(=O)NCC(N)=O)NC(=O)[C@H](CC(N)=O)NC(=O)[C@H](CCC(N)=O)NC1=O [Oxytocin] | 116 ± 13 | 110 | 99.7 ± 2.2 | 69.2 | 134 ± 41 | 128 | 115 ± 1.7 | 126 ± 1.9 | 134 ± 8.1 |
| C=CC(=O)N1CCCC(n2nc(-c3ccc(Oc4ccccc4)cc3)c3c(N)ncnc32)C1 (stereo not drawn) | 80.2 ± 24 | 69 | 56.2 ± 21 | 83.8 | 87.9 ± 8.6 | 55.6 | 76.7 ± 4.3 | 70.4 ± 7.2 | 103 ± 9.7 |
| C/C=C/C1=C(C(=O)O)N2C(=O)[C@@H](NC(=O)[C@H](N)c3ccc(O)cc3)[C@@H]2SC1 [Cefprozil] | 97.6 ± 3.2 | 174 | 103 ± 22 | 97 | 85.4 ± 1.5 | 115 | 107 ± 8.6 | 93.4 ± 26 | 115 ± 7.5 |
| CN(C)CCC=C1c2ccccc2COc2ccc(CC(=O)O)cc21.Cl [Olopatadine HCl] | 122 ± 18 | 130 | 101 ± 9.1 | 97.6 | 182 ± 38 | 99.1 | 81.6 ± 14 | 87.1 ± 13 | 108 ± 4.9 |
| Nc1[nH]c(=O)ncc1F [Flucytosine] | 106 ± 1.6 | 137 | 94.7 ± 12 | 93.1 | 135 ± 4.5 | 94.7 | 81.4 ± 1.5 | 93.72 ± 0.49 | 82.1 ± 1.3 |
| COc1cc2c(cc1OC)CN(CCc1ccc(NC(=O)c3cccc4c(=O)c5cccc(OC)c5[nH]c34)cc1)CC2 [Elacridar] | 111.7 ± 0.54 | 71.7 | 71.7 ± 33 | 101 | 113 ± 35 | 97.7 | 63.7 ± 5.6 | 48.2 ± 22 | 89.9 ± 0.9 |
| Nc1cccc2c1CN(C1CCC(=O)NC1=O)C2=O (stereo not drawn) [Lenalidomide (CC-5013)] | 111 ± 4.1 | 107 | 85.5 ± 10 | 102 | 80.5 ± 0.91 | 101 | 80.5 ± 12 | 78.6 ± 3.5 | 134 ± 6.6 |
| CN(C)NN=C1N=CN=C1C(N)=O [Dacarbazine] | 122 ± 9.3 | 92.9 | 110.4 ± 0.52 | 93.5 | 120 ± 16 | 82.7 | 107 ± 8 | 80.3 ± 24 | 118 ± 25 |
| CC(=O)O[C@H]1C(=O)[C@@]2(C)[C@H]([C@H](OC(=O)c3ccccc3)[C@]3(O)C[C@H](OC(=O)[C@H](O)[C@@H](NC(=O)c4ccccc4)c4ccccc4)C(C)=C1C3(C)C)[C@]1(OC(C)=O)CO[C@@H]1C[C@@H]2O [Paclitaxel (Taxol)] | 124 ± 7.2 | 92.4 | 95 ± 4.1 | 96.5 | 100 ± 8.8 | 156 | 66.2 ± 4.7 | 92.9 ± 12 | 114 ± 7.4 |
| COc1ccccc1OCC(O)COC(N)=O (stereo not drawn) [Methyocarbamol] | 148 ± 10 | 132 | 144 ± 44 | 108 | 109 ± 3.5 | 111 | 104 ± 8.4 | 104 ± 27 | 134 ± 2.3 |
| C[N+](C)(C)CCOC(N)=O.[Cl-] [Carbamoylcholine chloride] | 108 ± 11 | 120 | 89.4 ± 1.1 | 71.4 | 112 ± 4.6 | 124 | 95.6 ± 2.4 | 127 ± 7 | 98.9 ± 1.4 |
| CN1C[C@@H]2c3ccccc3Oc3ccc(Cl)cc3[C@H]2C1.O=C(O)/C=C/C(=O)O [Asenapine] | 91.9 ± 7 | 93 | 68.9 ± 5.4 | 93.7 | 72.7 ± 4.8 | 121 | 71 ± 5.6 | 79.5 ± 14 | 114 ± 25 |
| CC(CN(C)C)CN1c2ccccc2CCc2ccccc21.O=C(O)/C=C\C(=O)O (stereo not drawn) [Trimipramine (maleate)] | 99.2 ± 13 | 101 | 91.6 ± 9.4 | 69 | 92.2 ± 2.7 | 105 | 86.9 ± 1.5 | 77.6 ± 15 | 93.3 ± 1.9 |
| N#Cc1ccc(C(c2ccc(C#N)cc2)n2cncn2)cc1 [Letrozole] | 111 ± 7.6 | 99.1 | 98.4 ± 3.9 | 102 | 88.2 ± 5.6 | 99.1 | 126 ± 15 | 73.7 ± 21 | 126 ± 8.4 |
